In PubChem BioAssay (EPA / NIEHS) one finds AC50 and outcome data, which are given here for seven compounds.

One assay concerns the target Caspase-1 (Homo sapiens) (UniProt P29466). In words: NVS_ENZ_hCASP1: NovaScreen (NVS) Enzymatic Assay for human Caspase 1 (CASP1) (AID 2283132). An outline of the steps:
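Cell-free enzymatic assay with E. coli-expressed recombinant protein; fluorescence intensity read 1 hour after dosing. Single-concentration duplicate screen at 25 uM, then concentration-response up to 50 uM; activity fitted relative to DMSO, loss of signal meaning inhibition.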

Assay [1] deals with human Caspase 2 (CASP2), CASP2 (gene 835) (UniProt P42575). In words: NVS_ENZ_hCASP2: NovaScreen (NVS) Enzymatic Assay for human Caspase 2 (CASP2) (AID 2283135). An outline of the steps: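 E. coli-expressed enzyme in a cell-free protease assay, fluorescence read 1 h after dosing. Compounds at 25 uM in duplicate, with concentration-response up to 50 uM for hits; loss of signal against DMSO baseline.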

Assay [2] concerns the target rat Neurotensin Receptor (NTS), Ntsr1 (gene 366274) (UniProt P20789). Put plainly: NVS_GPCR_rNTS: NovaScreen (NVS) G Protein-Coupled Receptor Assay for rat Neurotensin Receptor (NTS) (AID 2283308). An outline of the steps: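 Rat forebrain membranes; radioligand binding with competitive displacement, read by filter-based scintillation counting 1 h after dosing. Primary screen in duplicate at 25 uM; actives (e.g., 30% inhibition) rerun in concentration-response up to 50 uM, loss-of-signal versus DMSO.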

Assay [3] concerns the target human Neonicotinoid receptor (NNR), CHRNA2 (gene 1135) (UniProt Q15822). In words: NVS_LGIC_hNNR_NBungSens: NovaScreen (NVS) Ligand-Gated Ion Channel Assay for human Neonicotinoid receptor (NNR) (AID 2283313). An outline of the steps:
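Radioligand displacement on human neuroblastoma membranes, 2 h, filter-based scintillation counting. Primary screen in duplicate at 25 uM; chemicals passing threshold (e.g. 30% inhibition) run singleton concentration-response to 50 uM; loss of binding fitted versus DMSO.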

The target in assay [4] is human Tyrosine Protein Kinase Receptor Tie-2 (Tie2), TEK (gene 7010) (UniProt Q02763). Put plainly: NVS_ENZ_hTie2: NovaScreen (NVS) Enzymatic Assay for human Tyrosine Protein Kinase Receptor Tie-2 (Tie2) (AID 2283225). An outline of the steps:
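Recombinant human Tie2 kinase activity was read cell-free by fluorescence with electrophoretic mobility shift, 1 hour after dosing. The screen used 25 uM in duplicate, then concentration-response up to 50 uM. Signal loss was scored against DMSO.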

The target in assay [5] is rat Corticotropin Releasing Factor Receptor (CRF), Crhr1 (gene 58959) (UniProt P35353). Put plainly: NVS_GPCR_rCRF: NovaScreen (NVS) G Protein-Coupled Receptor Assay for rat Corticotropin Releasing Factor Receptor (CRF) (AID 2283300). An outline of the steps: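 Rat cortical membranes used as receptor source in a radioligand competitive displacement binding assay; scintillation read 2 h after dosing. Primary screen run in duplicate at 25 uM; loss of signal versus DMSO baseline indicates binding.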

Assay [6] addresses human Acetylcholinesterase (AChE), ACHE (gene 43) (UniProt P22303). Put plainly: NVS_ENZ_hAChE: NovaScreen (NVS) Enzymatic Assay for human Acetylcholinesterase (AChE) (AID 2283129). An outline of the steps: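 Cell-free colorimetric enzyme-activity assay; compounds read 0.33 hour after dosing, loss of signal vs DMSO baseline. Primary screen in duplicate at 25 uM single concentration, with active compounds retested in concentration series.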

In assay [7] the target is rat Adenylate Cyclase, Forskolin Stimulated, Adcy5 (gene 64532) (UniProt Q04400). Put plainly: NVS_ENZ_rACFSKBinding: NovaScreen (NVS) Enzymatic Assay for rat Adenylate Cyclase, Forskolin Stimulated (AID 2283232). The procedure, abridged:
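Rat forebrain membrane preparation, cell-free, read 1 h after dosing by filter-based scintillation counting. Primary screen in duplicate at 25 uM; actives (e.g. ≥30% inhibition) rerun in concentration-response up to 50 uM; fit versus DMSO.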

For assay [8], the target named is human Raf-1 Proto-Oncogene, serine/threonine Kinase (RAF1), RAF1 (gene 5894) (UniProt P04049). Put plainly: NVS_ENZ_hRAF1: NovaScreen (NVS) Enzymatic Assay for human Raf-1 Proto-Oncogene, serine/threonine Kinase (RAF1) (AID 2283216). The procedure, abridged: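 Cell-free recombinant kinase with specific fluorescent substrate, product separated by electrophoretic mobility shift; read 1 h after dosing. Primary screen at 25 uM in duplicate; hits then run in concentration-response up to 50 uM, fitted as loss of signal versus DMSO.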

The target of assay [9] is human Matrix Metalloproteinase-1 (MMP1), MMP1 (gene 4312) (UniProt P03956). In words: NVS_ENZ_hMMP1: NovaScreen (NVS) Enzymatic Assay for human Matrix Metalloproteinase-1 (MMP1) (AID 2283181). The procedure, abridged:
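Human MMP1 enzyme activity measured by fluorescence 1 h after dosing, cell-free, with a specific substrate. Screened in duplicate at 25 uM; hits (e.g. 30% inhibition) run in concentration-response up to 50 uM; loss of signal versus DMSO.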

The target of assay [10] is human Aurora Kinase A - serine/threonine-protein Kinase 6 (AurA), AURKA (gene 6790) (UniProt O14965). In words: NVS_ENZ_hAurA: NovaScreen (NVS) Enzymatic Assay for human Aurora Kinase A - serine/threonine-protein Kinase 6 (AurA) (AID 2283142). An outline of the steps:
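Cell-free enzymatic assay with human Aurora A, 1 hour after dosing. Fluorescent substrate turnover detected after electrophoretic mobility shift separation of substrate and product. Screened at 25 uM, actives retested in concentration-response up to 50 uM.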

The target of assay [11] is human Epidermal Growth Factor Receptor (EGFR), EGFR (gene 1956) (UniProt P00533). Put plainly: NVS_ENZ_hEGFR: NovaScreen (NVS) Enzymatic Assay for human Epidermal Growth Factor Receptor (EGFR) (AID 2283151). The procedure, abridged:
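Cell-free kinase assay, fluorescence plus electrophoretic mobility shift separating substrate and product, read 1 hour after dosing; loss of signal vs DMSO. Duplicate screen at 25 uM, then concentration-response to 50 uM.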

Assay [12] addresses human Fibroblast Growth Factor Receptor 1 (FGFR1), FGFR1 (gene 2260) (UniProt P11362). Put plainly: NVS_ENZ_hFGFR1: NovaScreen (NVS) Enzymatic Assay for human Fibroblast Growth Factor Receptor 1 (FGFR1) (AID 2283159). The procedure, abridged:
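Cell-free recombinant kinase with fluorescent substrate, product separated by electrophoretic mobility shift; read 1 hour after dosing, loss of signal relative to DMSO. Initial screen in duplicate at 25 uM, actives followed in concentration series.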

In assay [13] the target is human p21 Activated Kinase 4 (PAK4), PAK4 (gene 10298) (UniProt O96013). In words: NVS_ENZ_hPAK4: NovaScreen (NVS) Enzymatic Assay for human p21 Activated Kinase 4 (PAK4) (AID 2283189). An outline of the steps:
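Cell-free recombinant human PAK4 activity assay; fluorescent substrate and product separated by electrophoretic mobility shift, read 1 h after dosing. Initially tested in duplicate at 25 uM, relative to DMSO baseline.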

Assay [14] concerns the target human Phosphatase and Tensin Homolog (PTEN), PTEN (gene 5728) (UniProt P60484). In words: NVS_ENZ_hPTEN: NovaScreen (NVS) Enzymatic Assay for human Phosphatase and Tensin Homolog (PTEN) (AID 2283203). The procedure, abridged: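 Cell-free recombinant human PTEN with fluorescent substrate; product separated by electrophoretic mobility shift and read by fluorescence 1 h after dosing. Primary screen in duplicate at 25 uM, actives followed in concentration series versus DMSO.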

In assay [15] the target is Voltage-dependent N-type calcium channel subunit alpha-1B (Rattus norvegicus) (UniProt Q02294). Put plainly: NVS_IC_rCaChN: NovaScreen (NVS) Ion Channel Assay for rat Calcium Channel, Type N (CaChN) (AID 2283317).

Records with an inconclusive call do not appear. Active and inactive are the calls of the source. How the source made its calls: active means hit-call score of the fitted dose curve at least 0.9, where 1 is the maximum; inconclusive means response in the unintended direction; inactive means score below 0.9.

The AC50 is the midpoint of the concentration-response curve, whichever way the signal moves.

Caspase-1 (Homo sapiens), sequence (P29466 whole entry, looked up): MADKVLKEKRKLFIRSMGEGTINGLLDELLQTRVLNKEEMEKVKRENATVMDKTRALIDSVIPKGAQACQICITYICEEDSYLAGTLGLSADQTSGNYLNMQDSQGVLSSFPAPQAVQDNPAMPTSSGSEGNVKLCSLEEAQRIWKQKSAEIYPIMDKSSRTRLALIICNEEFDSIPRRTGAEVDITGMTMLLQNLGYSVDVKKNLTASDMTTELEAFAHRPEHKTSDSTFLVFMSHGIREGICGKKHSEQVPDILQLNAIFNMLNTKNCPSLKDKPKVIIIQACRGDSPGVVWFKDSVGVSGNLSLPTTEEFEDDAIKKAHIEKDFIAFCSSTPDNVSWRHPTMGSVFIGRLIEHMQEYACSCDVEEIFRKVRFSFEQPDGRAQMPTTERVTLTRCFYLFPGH
human Caspase 2 (CASP2), CASP2 (gene 835), sequence (P42575 whole entry, looked up): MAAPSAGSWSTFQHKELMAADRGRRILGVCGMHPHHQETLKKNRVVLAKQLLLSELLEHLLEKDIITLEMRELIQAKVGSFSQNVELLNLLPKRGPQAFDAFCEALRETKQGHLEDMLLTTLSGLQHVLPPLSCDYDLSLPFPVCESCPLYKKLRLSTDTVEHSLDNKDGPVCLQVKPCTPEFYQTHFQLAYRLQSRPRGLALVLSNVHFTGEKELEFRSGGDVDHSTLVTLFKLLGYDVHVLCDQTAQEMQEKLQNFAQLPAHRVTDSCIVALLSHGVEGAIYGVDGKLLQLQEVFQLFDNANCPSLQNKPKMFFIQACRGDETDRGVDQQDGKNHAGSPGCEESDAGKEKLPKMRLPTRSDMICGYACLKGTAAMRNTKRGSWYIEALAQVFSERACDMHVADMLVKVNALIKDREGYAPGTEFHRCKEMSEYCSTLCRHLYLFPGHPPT
human Tyrosine Protein Kinase Receptor Tie-2 (Tie2), TEK (gene 7010), sequence (Q02763 whole entry, looked up): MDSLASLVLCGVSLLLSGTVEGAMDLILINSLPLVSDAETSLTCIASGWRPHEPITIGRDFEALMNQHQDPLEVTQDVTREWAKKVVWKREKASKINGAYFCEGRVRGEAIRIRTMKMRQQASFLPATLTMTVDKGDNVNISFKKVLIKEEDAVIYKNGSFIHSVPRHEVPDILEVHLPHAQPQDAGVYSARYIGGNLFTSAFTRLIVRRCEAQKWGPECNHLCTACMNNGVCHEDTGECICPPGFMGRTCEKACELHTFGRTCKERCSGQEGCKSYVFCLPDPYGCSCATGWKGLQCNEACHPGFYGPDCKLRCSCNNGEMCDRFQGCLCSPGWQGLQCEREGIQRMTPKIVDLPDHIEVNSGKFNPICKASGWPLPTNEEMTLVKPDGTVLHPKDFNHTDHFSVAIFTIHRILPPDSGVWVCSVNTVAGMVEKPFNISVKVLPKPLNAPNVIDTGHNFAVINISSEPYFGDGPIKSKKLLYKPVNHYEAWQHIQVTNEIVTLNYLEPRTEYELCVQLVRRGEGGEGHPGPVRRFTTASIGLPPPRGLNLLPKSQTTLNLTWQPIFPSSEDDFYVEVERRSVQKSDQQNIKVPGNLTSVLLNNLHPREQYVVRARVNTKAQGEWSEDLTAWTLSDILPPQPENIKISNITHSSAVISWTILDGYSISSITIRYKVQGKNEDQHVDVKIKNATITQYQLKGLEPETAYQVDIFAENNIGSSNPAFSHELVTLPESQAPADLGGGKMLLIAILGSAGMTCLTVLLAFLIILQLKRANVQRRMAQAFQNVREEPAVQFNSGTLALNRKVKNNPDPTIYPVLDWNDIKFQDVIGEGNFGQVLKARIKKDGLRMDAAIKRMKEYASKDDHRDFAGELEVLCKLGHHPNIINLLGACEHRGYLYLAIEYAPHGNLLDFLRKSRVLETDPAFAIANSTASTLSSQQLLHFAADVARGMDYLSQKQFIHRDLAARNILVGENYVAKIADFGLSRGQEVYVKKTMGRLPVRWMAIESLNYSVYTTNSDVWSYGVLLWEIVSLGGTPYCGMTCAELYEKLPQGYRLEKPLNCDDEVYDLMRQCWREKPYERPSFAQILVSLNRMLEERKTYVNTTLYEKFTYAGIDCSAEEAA
human Acetylcholinesterase (AChE), ACHE (gene 43), sequence (P22303 whole entry, looked up): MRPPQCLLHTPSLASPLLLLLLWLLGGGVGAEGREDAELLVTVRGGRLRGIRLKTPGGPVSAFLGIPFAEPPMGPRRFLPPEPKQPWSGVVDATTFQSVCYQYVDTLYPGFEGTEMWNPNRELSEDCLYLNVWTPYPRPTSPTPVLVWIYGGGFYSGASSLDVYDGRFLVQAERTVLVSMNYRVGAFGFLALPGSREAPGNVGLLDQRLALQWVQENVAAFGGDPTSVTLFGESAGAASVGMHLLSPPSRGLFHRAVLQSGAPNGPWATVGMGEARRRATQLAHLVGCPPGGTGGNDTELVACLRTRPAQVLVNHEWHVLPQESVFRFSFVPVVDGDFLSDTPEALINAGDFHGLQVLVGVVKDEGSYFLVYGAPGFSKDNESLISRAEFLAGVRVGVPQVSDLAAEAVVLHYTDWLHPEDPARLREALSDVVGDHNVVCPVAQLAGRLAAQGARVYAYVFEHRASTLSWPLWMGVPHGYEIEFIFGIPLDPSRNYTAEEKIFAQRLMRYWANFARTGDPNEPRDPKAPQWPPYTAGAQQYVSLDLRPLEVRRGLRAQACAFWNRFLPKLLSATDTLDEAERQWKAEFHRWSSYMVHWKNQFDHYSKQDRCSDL
human p21 Activated Kinase 4 (PAK4), PAK4 (gene 10298), sequence (O96013 whole entry, looked up): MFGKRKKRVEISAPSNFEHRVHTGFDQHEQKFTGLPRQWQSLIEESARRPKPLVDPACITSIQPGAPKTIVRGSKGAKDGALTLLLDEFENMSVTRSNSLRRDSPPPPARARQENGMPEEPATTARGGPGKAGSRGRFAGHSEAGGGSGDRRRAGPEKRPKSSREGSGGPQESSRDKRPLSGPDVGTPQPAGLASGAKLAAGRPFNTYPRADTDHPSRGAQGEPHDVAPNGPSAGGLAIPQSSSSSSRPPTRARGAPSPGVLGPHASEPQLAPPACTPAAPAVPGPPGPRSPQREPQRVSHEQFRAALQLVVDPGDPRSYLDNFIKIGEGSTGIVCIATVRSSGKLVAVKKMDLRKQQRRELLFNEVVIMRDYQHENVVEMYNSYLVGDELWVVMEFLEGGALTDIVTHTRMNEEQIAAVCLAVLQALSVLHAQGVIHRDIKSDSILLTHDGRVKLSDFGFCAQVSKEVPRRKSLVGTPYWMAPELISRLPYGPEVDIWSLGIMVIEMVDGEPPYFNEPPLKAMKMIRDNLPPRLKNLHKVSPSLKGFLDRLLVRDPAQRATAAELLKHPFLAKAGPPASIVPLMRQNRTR
human Fibroblast Growth Factor Receptor 1 (FGFR1), FGFR1 (gene 2260), sequence (P11362 whole entry, looked up): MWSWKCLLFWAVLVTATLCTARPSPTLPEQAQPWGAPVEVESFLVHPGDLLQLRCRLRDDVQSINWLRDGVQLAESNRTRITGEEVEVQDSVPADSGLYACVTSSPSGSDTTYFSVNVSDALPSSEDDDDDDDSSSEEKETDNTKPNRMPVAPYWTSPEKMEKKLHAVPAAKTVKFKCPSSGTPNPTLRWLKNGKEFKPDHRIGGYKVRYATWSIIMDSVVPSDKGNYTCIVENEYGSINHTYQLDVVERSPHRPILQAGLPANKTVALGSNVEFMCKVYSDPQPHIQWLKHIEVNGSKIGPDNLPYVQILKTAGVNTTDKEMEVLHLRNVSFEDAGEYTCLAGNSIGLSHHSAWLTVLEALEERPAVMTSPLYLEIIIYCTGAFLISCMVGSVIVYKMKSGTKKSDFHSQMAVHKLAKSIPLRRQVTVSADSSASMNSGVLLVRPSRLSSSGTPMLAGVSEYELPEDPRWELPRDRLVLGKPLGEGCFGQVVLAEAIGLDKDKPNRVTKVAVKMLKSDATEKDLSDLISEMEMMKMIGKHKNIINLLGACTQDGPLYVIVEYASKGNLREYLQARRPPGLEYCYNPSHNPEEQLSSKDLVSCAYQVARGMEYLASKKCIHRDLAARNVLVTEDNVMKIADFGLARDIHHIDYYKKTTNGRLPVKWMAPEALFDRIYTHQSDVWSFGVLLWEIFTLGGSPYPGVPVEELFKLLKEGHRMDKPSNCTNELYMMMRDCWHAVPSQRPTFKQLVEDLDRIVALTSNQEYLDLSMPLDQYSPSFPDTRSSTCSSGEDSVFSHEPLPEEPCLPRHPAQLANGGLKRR
human Raf-1 Proto-Oncogene, serine/threonine Kinase (RAF1), RAF1 (gene 5894), sequence (P04049 whole entry, looked up): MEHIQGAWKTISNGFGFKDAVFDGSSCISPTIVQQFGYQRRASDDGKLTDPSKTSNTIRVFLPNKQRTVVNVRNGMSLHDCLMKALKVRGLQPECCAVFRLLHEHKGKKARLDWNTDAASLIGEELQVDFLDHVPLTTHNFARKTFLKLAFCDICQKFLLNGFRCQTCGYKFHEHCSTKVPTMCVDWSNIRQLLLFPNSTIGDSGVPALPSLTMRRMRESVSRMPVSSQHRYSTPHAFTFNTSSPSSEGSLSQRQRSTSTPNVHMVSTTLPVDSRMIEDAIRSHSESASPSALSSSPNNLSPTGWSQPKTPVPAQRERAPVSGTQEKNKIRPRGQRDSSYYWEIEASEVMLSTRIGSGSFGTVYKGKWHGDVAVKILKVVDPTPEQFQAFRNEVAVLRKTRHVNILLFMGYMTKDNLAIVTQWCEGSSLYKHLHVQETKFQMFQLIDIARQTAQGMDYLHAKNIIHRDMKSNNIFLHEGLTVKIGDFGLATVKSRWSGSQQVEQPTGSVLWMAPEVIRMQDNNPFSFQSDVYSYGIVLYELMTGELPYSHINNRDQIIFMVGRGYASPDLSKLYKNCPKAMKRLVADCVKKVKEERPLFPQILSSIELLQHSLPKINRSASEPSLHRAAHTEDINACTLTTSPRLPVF

For `COc1cc(S(=O)(=O)O)c(C)cc1N=Nc1c(O)ccc2cc(S(=O)(=O)O)ccc12`, the AC50 with Caspase-1 (Homo sapiens) was 25 µM (active); in [1], 6.73 µM (active); in [2], 16.8 µM (active); in assay [3], 16.7 µM (active).
For `CCC(O)=C1C(=O)CC(C(=O)O)CC1=O` (centres undefined), the compound was called inactive (with Caspase-1 (Homo sapiens); in assay [1]; in assay [4]; in assay [5]).
Consider `O=C(OC[C@H]1O[C@@H](OC(=O)c2cc(O)c(O)c(OC(=O)c3cc(O)c(O)c(O)c3)c2)[C@H](OC(=O)c2cc(O)c(O)c(OC(=O)c3cc(O)c(O)c(O)c3)c2)[C@@H](OC(=O)c2cc(O)c(O)c(OC(=O)c3cc(O)c(O)c(O)c3)c2)[C@@H]1OC(=O)c1cc(O)c(O)c(OC(=O)c2cc(O)c(O)c(O)c2)c1)c1cc(O)c(O)c(OC(=O)c2cc(O)c(O)c(O)c2)c1`, for which the half-maximal activity concentration (AC50) in [6] is 0.644 µM (active); with Caspase-1 (Homo sapiens), 1.14 µM (active); in assay [1], 4.65 µM (active). In [7], the compound was classed as inactive.
As for `Cn1c(=O)cc(Oc2ccc(F)cc2F)c2cnc(NCC(C)(C)O)nc21`, the concentration at half-maximal activity (AC50) in [6] was 17.3 µM (active). The result in [8] was inactive.
As to `O=C(O)CCN(C1(C(=O)NO)CCCC1)S(=O)(=O)c1ccc(Oc2ccc(F)cc2)cc1`, the compound was classed as inactive in [1]. Further, in [9], the half-maximal activity concentration (AC50) was 3.49 µM (active).
With `O=C(Oc1ccccc1)c1cccc(C(=O)Oc2ccccc2)c1`, the result in [10], in [11], in [12], in [13], in [14] and in assay [4] was inactive.
In the case of `CC[C@@H]1C[C@H](N(Cc2cc(C(F)(F)F)cc(C(F)(F)F)c2)C(C)=O)c2cc(C(F)(F)F)ccc2N1C(=O)OC(C)C`, the outcome in assay [1] and in [15] was inactive.
